Experimental data: PubChem BioAssay AID1159580 (chemical genetic matrix, 2015)
Several values for one entry are separate records, joined by “and”; a condition that tells them apart may be missing. Equal entries are not always repeated. Among all 5,500 compounds or so, about 2,000 (36%) were called active. Inconclusive results (about 18%) are left out. Cut-off read from the data, not from the text of the source: active = normalized growth mostly below about 0.91 (no sharp cut-off); inconclusive = no clear call, values can overlap the other calls; inactive = mostly above about 0.92. This is one part of the list.

Test: chemical genetic growth profiling, strain panel (AID 1159580);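 note: tested at 20 µM; growth read once vehicle control cultures reached saturation at 30 °C; 1 = growth at the plate median or of vehicle wells; lower values mean less growth of the strain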
Details: S. cerevisiae deletion strains, growth OD

Measured: normalized growth

CCCCOC(=O)c1ccc(N)cc1
0.637 (active) and 0.942 (inactive): locus YHR030C, strain SLT2, stronger effect = lower value
inactive: locus YAL013W, strain DEP1, stronger effect = lower value 0.974 | locus YAL021C, strain ccr4, stronger effect = lower value 0.909 | locus YBR021W, strain FUR4, stronger effect = lower value 0.948 | locus YBR229C, strain ROT2, stronger effect = lower value 0.993 | locus YCL029C, strain bik1, stronger effect = lower value 0.948 | locus YDL005C, strain med2, stronger effect = lower value 0.949 | locus YDL035C, strain GPR1, stronger effect = lower value 0.951 | locus YDL074C, strain BRE1, stronger effect = lower value 0.869 | locus YDL101C, strain DUN1, stronger effect = lower value 0.975 | locus YDL134C, strain PPH21, stronger effect = lower value 0.969 | locus YDL185W, strain tfp1, stronger effect = lower value 0.959 | locus YDR069C, strain doa4, stronger effect = lower value 0.916 | locus YDR150W, strain NUM1, stronger effect = lower value 0.988 | locus YDR195W, strain ref2 1.14 | locus YDR334W, strain swr1, stronger effect = lower value 0.914 | locus YEL037C, strain rad23, stronger effect = lower value 0.928 | locus YEL061C, strain CIN8, stronger effect = lower value 0.974 | locus YER110C, stronger effect = lower value 0.922 | locus YER155C, strain BEM2, stronger effect = lower value 0.969 | locus YER167W, strain BCK2, stronger effect = lower value 0.906 | locus YFR010W, strain ubp6, stronger effect = lower value 0.924 | locus YGL078C, strain dbp3, stronger effect = lower value 0.96 | locus YGL167C, strain pmr1, stronger effect = lower value 0.927 | locus YGL248W, strain PDE1, stronger effect = lower value 0.996 | locus YGR078C, strain PAC10, stronger effect = lower value 0.89 | locus YHR013C, strain ard1, stronger effect = lower value 0.856 | locus YHR079C, strain IRE1 (second series), stronger effect = lower value 0.935 | locus YHR079C, strain IRE1, stronger effect = lower value 0.993 | locus YHR094C, strain hxt1, stronger effect = lower value 0.961 | locus YHR129C, strain ARP1, stronger effect = lower value 0.984 | locus YHR200W, strain rpn10, stronger effect = lower value 0.933 | locus YIL066C, strain RNR3, stronger effect = lower value 0.925 | locus YIL073C, strain SPO22, stronger effect = lower value 0.85 | locus YIL125W, strain kgd1, stronger effect = lower value 0.967 | locus YIR030C, strain dcg1, stronger effect = lower value 0.946 | locus YJL115W, strain asf1, stronger effect = lower value 0.907 | locus YJL134W, strain LCB3, stronger effect = lower value 0.985 | locus YJL168C, strain set2, stronger effect = lower value 0.953 | locus YJL187C, strain SWE1 (second series), stronger effect = lower value 0.93 | locus YJR043C, strain POL32, stronger effect = lower value 0.871 | locus YJR066W, strain TOR1, stronger effect = lower value 0.949
0.511 (active) and 0.971 (inactive): locus YJL095W, strain BCK1, stronger effect = lower value
active: locus YAL026C, strain drs2, stronger effect = lower value 0.603 | locus YAL030W, strain snc1, stronger effect = lower value 0.908 | locus YBL061C, strain skt5, stronger effect = lower value 0.71 | locus YBR009C, strain hhf1, stronger effect = lower value 0.849 | locus YBR023C, strain chs3, stronger effect = lower value 0.729 | locus YBR171W, strain sec66, stronger effect = lower value 0.884 | locus YBR231C, strain swc5, stronger effect = lower value 0.821 | locus YBR279W, strain paf1, stronger effect = lower value 0.897 | locus YCL011C, strain gbp2, stronger effect = lower value 0.891 | locus YCL016C, strain dcc1, stronger effect = lower value 0.86 | locus YCL069W, strain vba3, stronger effect = lower value 0.886 | locus YCR088W, strain abp1, stronger effect = lower value 0.862 | locus YDL040C, strain nat1, stronger effect = lower value 0.932 | locus YDL192W, strain arf1, stronger effect = lower value 0.886 | locus YDR001C, strain nth1, stronger effect = lower value 0.904 | locus YDR101C, strain arx1, stronger effect = lower value 0.898 | locus YDR137W, strain rgp1, stronger effect = lower value 0.453 | locus YDR159W, strain sac3, stronger effect = lower value 0.751 | locus YDR162C, strain NBP2, stronger effect = lower value 0.801 | locus YDR297W, strain sur2, stronger effect = lower value 0.92 | locus YDR318W, strain mcm21, stronger effect = lower value 0.897 | locus YDR335W, strain msn5, stronger effect = lower value 0.858 | locus YDR388W, stronger effect = lower value 0.911 | locus YDR392W, strain spt3, stronger effect = lower value 0.484 | locus YDR502C, strain sam2, stronger effect = lower value 0.911 | locus YEL003W, strain gim4, stronger effect = lower value 0.888 | locus YEL061C, strain CIN8 (second series), stronger effect = lower value 0.895 | locus YER015W, strain faa2, stronger effect = lower value 0.864 | locus YER016W, strain bim1, stronger effect = lower value 0.877 | locus YER111C, strain swi4, stronger effect = lower value 0.896 | locus YER155C, strain BEM2 (second series), stronger effect = lower value 0.203 | locus YGL086W, strain mad1, stronger effect = lower value 0.927 | locus YGL173C, strain kem1, stronger effect = lower value 0.876 | locus YGL227W, strain vid30, stronger effect = lower value 0.893 | locus YGL240W, strain doc1, stronger effect = lower value 0.666 | locus YGL253W, strain hxk2, stronger effect = lower value 0.869 | locus YGR135W, strain pre9, stronger effect = lower value 0.865 | locus YGR229C, strain SMI1, stronger effect = lower value 0.608 | locus YGR252W, strain gcn5, stronger effect = lower value 0.743 | locus YHR027C, strain rpn1, stronger effect = lower value 0.908 | locus YHR142W, strain chs7, stronger effect = lower value 0.495 | locus YJL092W, strain hpr5, stronger effect = lower value 0.872 | locus YJL095W, strain BCK1 (second series), stronger effect = lower value 0.278 | locus YJL129C, strain trk1, stronger effect = lower value 0.769 | locus YJL154C, strain vps35, stronger effect = lower value 0.906 | locus YJL164C, strain tpk1, stronger effect = lower value 0.871 | locus YJL166W, strain qcr8, stronger effect = lower value 0.825 | locus YJL187C, strain SWE1, stronger effect = lower value 0.919
